Results reported in PubChem BioAssay (NCI).
The panel holds about 83,000 compounds, 20% with a hit somewhere; the sample as a whole holds those more often.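 Assay: single dose, 48 h. Readout: percent growth (0 = no net growth; negative = cell death). Active: <10.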 Calls of active or inactive are those of the source.

These molecules were tested on HOP-62 NSCLC (assay: NCI-60 one-dose screen, 48 h (100 = growth as untreated, 0 = no growth, -100 = all killed)). Conditions: 10 µM unless noted.
With `CCC(CC)N1C(=O)/C(=c2\sc3n(c2=O)NC2C(N=3)N(CC)C(=O)N2CC)c2ccccc21` (stereo not drawn) the growth was 73.2% (inactive).
With `CN1CCN(c2ccc(/C=N/Nc3nc4ccccc4c(=O)n3-c3ccccc3)cc2)CC1` the growth was 96.2% (inactive).
For `CC1=NC2=NC(=O)/C(=C3/N=C(C)C=C(c4ccccc4)N3N)NN2C(c2ccccc2)=C1`, the growth was 94.3% (inactive).
For `Nc1ncc(-c2ccc3ncnc(N4CCc5cc(F)c(F)cc54)c3c2)cn1`, the growth was 13.4% (inactive).
`COc1ccc(Oc2ccc(/C=N/NC(=O)CSc3nc4ccccc4c(=O)n3-c3ccc(Cl)cc3)cc2)cc1` was tested, and the growth was 73.3% (inactive).
In the case of `COc1ccc2c(c1)Oc1nc(N)c(C#N)c(N)c1C2Sc1ccc(C)cc1` (stereo not drawn), the growth is reported as 100% (inactive).
With `CC(=O)C1=C(C)NC(NN)=NC1c1cccc(Cl)c1` (stereo not drawn) the growth was 99.2% (inactive).
For `O=C(NNc1nc2cc(F)ccc2n2c(CO)ccc12)c1cnccn1`, the growth was 5.67% (active).
In the case of `NC(N)=Nc1ccc(Oc2cccc(NC(N)=Nc3ccc(Br)cc3)c2)cn1`, the growth is reported as 65.6% (inactive).
In the case of `CCOC(=O)C1=NNC(c2ccc(Cl)cc2)C1C(=O)N1C(=S)NC(=O)C1CC(C)C` (stereo not drawn), the growth is reported as 92.8% (inactive).
`CC/C(=C/c1c(O)cccc1OC)c1ccc2c(OC)cccc2[o+]1` was tested, and the growth was 101% (inactive).
`Cn1ccnc1C(=O)/C=C/c1ccc(CNC(=O)c2ccc(Cl)cc2)cc1` was tested, and the growth was 16.3% (inactive).
With `COc1c(N2CC3CCCNC3C2)c(F)cc2c(=O)c(C(=O)N/N=C/c3ccc(F)cc3)cn(C3CC3)c12` (stereo not drawn) the growth was 98.9% (inactive).
With `CN(C)CCNC(=O)c1ccc(-c2nc3ccc4[nH]ncc4c3c3c2CCC3)cc1` the growth was 5.66% (active).
For `C=C(C=O)[C@@H]1CC[C@]2(COC(C)=O)CC[C@]3(C)C(CC[C@@H]4[C@@]5(C)CC[C@H](OC(C)=O)C(C)(C)[C@@H]5CC[C@]43C)[C@@H]12` (stereo partly drawn), the growth was 80.6% (inactive).
`COc1c(N2CC3CCCNC3C2)c(F)cc2c(=O)c(C(=O)N/N=C/c3c[nH]c4ccccc34)cn(C3CC3)c12` (stereo not drawn) was tested, and the growth was 109% (inactive).
In the case of `COc1cc(C2N=C(NNc3ccccc3)NC(C)=C2C(C)=O)ccc1O` (stereo not drawn), the growth is reported as 82% (inactive).
For `CCCCCc1ccc(S(=O)(=O)Nc2cccc(-c3csc(NC(=O)CNCCN(C)C)n3)c2)cc1`, the growth was 98.8% (inactive).
`CCCCCc1ccc(S(=O)(=O)Nc2cccc(-c3csc(NC(=O)CCCCCN4CCN(CCO)CC4)n3)c2)cc1` was tested, and the growth was 85.1% (inactive).
In the case of `CS(=O)(=O)Nc1cc(-c2ccc3ncc(C#N)c(NCc4ccccc4O)c3c2)cnc1Cl`, the growth is reported as 3.57% (active).
For `CC(=O)N1C(=S)NC(=O)C1CC(C)C` (stereo not drawn), the growth was 99.8% (inactive).
With `COc1cc(/C=C2\C(=O)Nc3ccccc32)ccc1OCc1ccc(Cl)cc1` the growth was 101% (inactive).
With `COc1cc2oc(-c3cccc(NC(=O)c4cc(N)ccc4Cl)c3)cc(=O)c2c(OC)c1OC` the growth was 111% (inactive).
For `COc1ccc(Cn2cc3c(c2-c2cc(OC)c(OC)c(OC)c2)CCc2c(CN4CCCC4)noc2-3)cc1`, the growth was 33.8% (inactive).
For `CCCCCc1ccc(S(=O)(=O)Nc2cccc(-c3csc(NCCN4CCN(C)CC4)n3)c2)cc1`, the growth was 89.4% (inactive).
In the case of `CCC1=Cc2cc(OC)ccc2OC12C=Cc1cc(OC)ccc1O2` (stereo not drawn), the growth is reported as 64.3% (inactive).
In the case of `CCCCCc1ccc(S(=O)(=O)Nc2cccc(-c3csc(NC(=O)CCCCCN4CCN(C)CC4)n3)c2)cc1`, the growth is reported as 79.4% (inactive).
In the case of `N#Cc1cnc2ccc(-c3cnc4[nH]ncc4c3)cc2c1N1CCc2cc(F)c(Cl)cc21`, the growth is reported as 3.97% (active).
With `CC(C)C[C@@H]1N[C@@]2(C(=O)Nc3ccccc32)[C@@H](c2ccc(F)cc2)[C@@H]1C(=O)c1ccc(O)cc1` the growth was 88.9% (inactive).
`O=C(NNc1nc2cc(F)cc(F)c2n2cccc12)c1cnccn1` was tested, and the growth was 14.5% (inactive).
With `O=C(NNc1nc2cc(F)c(F)cc2n2cccc12)c1cnccn1` the growth was 24.8% (inactive).
In the case of `O=C(CNc1nc(-c2cccc([N+](=O)[O-])c2)cs1)Nc1cccc([N+](=O)[O-])c1`, the growth is reported as 17.3% (inactive).
`CC(Nc1c(C#N)cnc2ccc(-c3cnc(N)nc3)cc12)c1ccccc1` (stereo not drawn) was tested, and the growth was 10.6% (inactive).
With `C=CCn1c(SCC(=O)Nc2ccc(C(=O)/C=C/c3ccc(Cl)cc3)cc2)nnc1-c1c[nH]c2ccccc12` the growth was 88.8% (inactive).
For `CCCCCc1ccc(S(=O)(=O)Nc2cccc(-c3csc(NC(=O)CN4CCN(C)CC4)n3)c2)cc1`, the growth was 89.5% (inactive).
In the case of `O=C(NCc1ncc[nH]1)c1ccc(-c2nc3ccc4[nH]ncc4c3c3c2CCCC3)cc1`, the growth is reported as 17.8% (inactive).
For `Cc1c(Cl)cccc1S(=O)(=O)Nc1ccc2c(c1)C(=O)N(C1CCC(=O)NC1=O)C2=O` (stereo not drawn), the growth was 73.5% (inactive).
`COC(=O)C1(C)CCC[C@]2(C)[C@H]3C[C@H]4C(C(C)C)=C[C@]3(CC[C@@H]12)[C@H]1[C@@H]4[C@@H](OC(=O)c2ccco2)CC[C@@H]1OC(=O)c1ccco1` (stereo partly drawn) was tested, and the growth was 96.9% (inactive).
